Assay results as given in PubChem BioAssay AID1159580 (chemical genetic matrix, 2015).
Several values for one entry are separate records, joined by “and”; a condition that tells them apart may be missing. Equal values may be shown once. Hit rate of the full screen: of about 5,500 compounds, about 2,000 (36%) were called active. Roughly 18% stayed inconclusive and do not appear here. No stated cut-off is given here; in the data, active means normalized growth mostly below about 0.91 (no sharp cut-off); inconclusive means no clear call, values can overlap the other calls; inactive means mostly above about 0.92. Some of the results follow.

Assay: chemical genetic growth profiling, strain panel (AID 1159580);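 further: tested at 20 µM; growth read once vehicle control cultures reached saturation at 30 °C; 1 = growth at the plate median or of vehicle wells; lower values mean less growth of the strain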
Settings: growth OD
[1] = S. cerevisiae deletion strains, locus YAL013W, strain DEP1, active compounds read low
[2] = S. cerevisiae deletion strains, locus YBR229C, strain ROT2, active compounds read low
[3] = S. cerevisiae deletion strains, locus YDL101C, strain DUN1, active compounds read low
[4] = S. cerevisiae deletion strains, locus YDR150W, strain NUM1, active compounds read low
[5] = S. cerevisiae deletion strains, locus YEL061C, strain CIN8, active compounds read low
[6] = S. cerevisiae deletion strains, locus YGR078C, strain PAC10, active compounds read low
[7] = S. cerevisiae deletion strains, locus YGR229C, strain SMI1, active compounds read low
[8] = S. cerevisiae deletion strains, locus YHR030C, strain SLT2, active compounds read low
[9] = S. cerevisiae deletion strains, locus YJR043C, strain POL32, active compounds read low
[10] = S. cerevisiae deletion strains, locus YJR075W, strain HOC1, active compounds read low
[11] = S. cerevisiae deletion strains, locus YLR039C, strain RIC1, active compounds read low
[12] = S. cerevisiae deletion strains, locus YLR262C, strain YPT6, active compounds read low
[13] = S. cerevisiae deletion strains, locus YMR263W, strain SAP30, active compounds read low
[14] = S. cerevisiae deletion strains, locus YNL153C, strain GIM3, active compounds read low
[15] = S. cerevisiae deletion strains, locus YNL322C, strain KRE1, active compounds read low
[16] = S. cerevisiae deletion strains, locus YOL006C, strain TOP1, active compounds read low
[17] = S. cerevisiae deletion strains, locus YPL055C, strain LGE1, active compounds read low
[18] = S. cerevisiae deletion strains, locus YPL241C, strain CIN2, active compounds read low
[19] = S. cerevisiae deletion strains, locus YAL040C, strain CLN3, active compounds read low
[20] = S. cerevisiae deletion strains, locus YCL061C, strain MRC1 (second series), active compounds read low
[21] = S. cerevisiae deletion strains, locus YDR363W, strain ESC2, active compounds read low
[22] = S. cerevisiae deletion strains, locus YER002W, strain NOP16, active compounds read low
[23] = S. cerevisiae deletion strains, locus YMR307W, strain GAS1, active compounds read low
[24] = S. cerevisiae deletion strains, locus YNL175C, strain NOP13, active compounds read low
[25] = S. cerevisiae deletion strains, locus YNL197C, strain WHI3, active compounds read low
[26] = S. cerevisiae deletion strains, locus YNL224C, strain SQS1, active compounds read low
[27] = S. cerevisiae deletion strains, locus YOR083W, strain WHI5 (second series), active compounds read low
[28] = S. cerevisiae deletion strains, locus YHR079C, strain IRE1, active compounds read low
[29] = S. cerevisiae deletion strains, locus YJL095W, strain BCK1, active compounds read low
[30] = S. cerevisiae deletion strains, locus YJR066W, strain TOR1, active compounds read low
[31] = S. cerevisiae deletion strains, locus YLR113W, strain HOG1, active compounds read low
[32] = S. cerevisiae deletion strains, locus YNL183C, strain NPR1, active compounds read low
[33] = S. cerevisiae deletion strains, locus YOR231W, strain MKK1, active compounds read low
[34] = S. cerevisiae deletion strains, locus YPL256C, strain CLN2, active compounds read low

Measured: normalized growth

CCN(CC)C(=O)c1[nH]c(C)c(C)c1C
inactive: [1] 1.01 | [2] 1 | S. cerevisiae deletion strains, locus YCL061C, strain MRC1, active compounds read low 1.01 | [3] 0.994 | [4] 1.01 | [5] 0.985 | [6] 1.01 | [7] 1.02 | [8] 1 | S. cerevisiae deletion strains, locus YHR087W, strain rtc3, active compounds read low 0.998 | [9] 0.997 | [10] 1.01 | [11] 1.02 | S. cerevisiae deletion strains, locus YLR058C, strain SHM2 (second series), active compounds read low 1.01 | S. cerevisiae deletion strains, locus YLR085C, strain ARP6, active compounds read low 1.03 | [12] 0.995 | S. cerevisiae deletion strains, locus YML094W, strain GIM5, active compounds read low 1.02 | S. cerevisiae deletion strains, locus YMR219W, strain ESC1, active compounds read low 1.02 | [13] 1.01 | [14] 1 | S. cerevisiae deletion strains, locus YNL298W, strain CLA4 (second series), active compounds read low 1.01 | [15] 0.985 | S. cerevisiae deletion strains, locus YNR030W, strain Alg12, active compounds read low 1 | [16] 1.04 | [17] 1.02 | [18] 0.994 | S. cerevisiae deletion strains, locus YPR135W, strain CTF4, active compounds read low 1.06

COC(=O)[C@@H]1[C@H]2C[C@H]3c4[nH]c5ccccc5c4CCN3C[C@@H]2CC[C@@H]1O
inactive: [1] 0.98 | [19] 1.03 | [20] 0.99 | [4] 1.01 | [21] 0.981 | [22] 1 | [6] 0.987 | [10] 0.98 | [13] 0.987 | [23] 1 | [24] 1 | [25] 0.984 | [26] 0.981 | [15] 0.952 | [27] 0.975 | [17] 0.983

O=C(O)Cc1cnc[nH]1
inactive: [1] 1.04 | [19] 1.04 | [20] 1.02 | [4] 1.04 | [21] 1.02 | [22] 1.01 | [8] 0.992 | [28] 1.01 | [29] 1 | [30] 0.985 | [31] 1 | [14] 1.03 | [24] 1 | [32] 0.938 | [25] 1.01 | [26] 1 | [15] 1.02 | [27] 1.01 | [33] 1 | [18] 1.01 | [34] 1

CC12CCC3c4ccc(OC(=O)c5ccccc5)cc4CCC3C1CCC2O (centres undefined)
inactive: S. cerevisiae deletion strains, locus YBR021W, strain FUR4, active compounds read low 1.06 | [2] 1 | S. cerevisiae deletion strains, locus YCL029C, strain bik1, active compounds read low 1 | S. cerevisiae deletion strains, locus YDL035C, strain GPR1, active compounds read low 1 | S. cerevisiae deletion strains, locus YDL074C, strain BRE1, active compounds read low 0.981 | [3] 0.992 | S. cerevisiae deletion strains, locus YDL134C, strain PPH21, active compounds read low 1 | S. cerevisiae deletion strains, locus YDL185W, strain tfp1, active compounds read low 0.999 | S. cerevisiae deletion strains, locus YDL192W, strain arf1, active compounds read low 0.995 | S. cerevisiae deletion strains, locus YDR101C, strain arx1, active compounds read low 0.99 | S. cerevisiae deletion strains, locus YDR162C, strain NBP2, active compounds read low 1.02 | S. cerevisiae deletion strains, locus YDR318W, strain mcm21, active compounds read low 0.99 | S. cerevisiae deletion strains, locus YDR388W, active compounds read low 0.993 | S. cerevisiae deletion strains, locus YDR502C, strain sam2, active compounds read low 1 | [5] 1.01 | S. cerevisiae deletion strains, locus YER110C, active compounds read low 1 | S. cerevisiae deletion strains, locus YER155C, strain BEM2, active compounds read low 1.01 | S. cerevisiae deletion strains, locus YER167W, strain BCK2, active compounds read low 1 | S. cerevisiae deletion strains, locus YGL078C, strain dbp3, active compounds read low 1 | S. cerevisiae deletion strains, locus YGL086W, strain mad1, active compounds read low 1 | S. cerevisiae deletion strains, locus YGL248W, strain PDE1, active compounds read low 0.992 | S. cerevisiae deletion strains, locus YGR135W, strain pre9, active compounds read low 0.997 | [7] 1.02 | S. cerevisiae deletion strains, locus YGR252W, strain gcn5, active compounds read low 1 | [8] 1.01 and 1.03 | S. cerevisiae deletion strains, locus YHR079C, strain IRE1 (second series), active compounds read low 1 | [28] 1.05 | S. cerevisiae deletion strains, locus YHR094C, strain hxt1, active compounds read low 0.995 | S. cerevisiae deletion strains, locus YHR129C, strain ARP1, active compounds read low 1 | S. cerevisiae deletion strains, locus YHR200W, strain rpn10, active compounds read low 1 | S. cerevisiae deletion strains, locus YIL066C, strain RNR3, active compounds read low 1 | S. cerevisiae deletion strains, locus YIL073C, strain SPO22, active compounds read low 1.03 | S. cerevisiae deletion strains, locus YIL125W, strain kgd1, active compounds read low 0.994 | S. cerevisiae deletion strains, locus YIR030C, strain dcg1, active compounds read low 0.997 | [29] 0.958 and 1.01 | S. cerevisiae deletion strains, locus YJL134W, strain LCB3, active compounds read low 1.01 | S. cerevisiae deletion strains, locus YJL168C, strain set2, active compounds read low 0.989 | S. cerevisiae deletion strains, locus YJL187C, strain SWE1 (second series), active compounds read low 1 | [9] 1.01 | [30] 0.963 | [10] 1.01 | S. cerevisiae deletion strains, locus YKL009W, strain mrt4, active compounds read low 1 | S. cerevisiae deletion strains, locus YKL068W, active compounds read low 1.01 | S. cerevisiae deletion strains, locus YKL085W, strain MDH1 (second series), active compounds read low 1 | S. cerevisiae deletion strains, locus YKL085W, strain MDH1, active compounds read low 1 | S. cerevisiae deletion strains, locus YKL190W, strain CNB1, active compounds read low 1.01 | S. cerevisiae deletion strains, locus YKR001C, strain vps1, active compounds read low 0.945 | [11] 0.755 | S. cerevisiae deletion strains, locus YLR058C, strain SHM2, active compounds read low 1.01 | S. cerevisiae deletion strains, locus YLR102C, strain apc9, active compounds read low 0.991 | [31] 1.02 | S. cerevisiae deletion strains, locus YLR268W, strain sec22, active compounds read low 1 | S. cerevisiae deletion strains, locus YLR330W, strain CHS5, active compounds read low 1.02 | S. cerevisiae deletion strains, locus YLR342W, strain FKS1 (second series), active compounds read low 0.999 | S. cerevisiae deletion strains, locus YLR371W, strain rom2, active compounds read low 0.995 | S. cerevisiae deletion strains, locus YLR418C, strain cdc73, active compounds read low 0.949 | S. cerevisiae deletion strains, locus YML016C, strain PPZ1, active compounds read low 1.01 | S. cerevisiae deletion strains, locus YML032C, strain rad52, active compounds read low 0.992 | S. cerevisiae deletion strains, locus YML124C, strain tub3, active compounds read low 0.999 | S. cerevisiae deletion strains, locus YMR078C, strain ctf18, active compounds read low 0.988 | S. cerevisiae deletion strains, locus YMR223W, strain ubp8, active compounds read low 1 | [13] 1.01 | [23] 1.22 | S. cerevisiae deletion strains, locus YNL067W, strain RPL9B, active compounds read low 1.01 | S. cerevisiae deletion strains, locus YNL128W, strain TEP1, active compounds read low 1.04 | [14] 0.997 | [32] 0.934 | S. cerevisiae deletion strains, locus YNL233W, strain BNI4, active compounds read low 0.97 | S. cerevisiae deletion strains, locus YNL250W, strain rad50, active compounds read low 1 | S. cerevisiae deletion strains, locus YNL271C, strain bni1, active compounds read low 0.992 | S. cerevisiae deletion strains, locus YNL298W, strain CLA4, active compounds read low 0.993 | S. cerevisiae deletion strains, locus YNL307C, strain MCK1, active compounds read low 0.926 | S. cerevisiae deletion strains, locus YNR052C, strain pop2, active compounds read low 1 | [16] 0.921 | S. cerevisiae deletion strains, locus YOL012C, strain htz1 0.873 | S. cerevisiae deletion strains, locus YOL147C, strain pex11, active compounds read low 1 | S. cerevisiae deletion strains, locus YOR061W, strain CKA2, active compounds read low 1 | S. cerevisiae deletion strains, locus YOR069W, strain VPS5, active compounds read low 1.01 | S. cerevisiae deletion strains, locus YOR136W, strain idh2, active compounds read low 1 | S. cerevisiae deletion strains, locus YOR144C, strain elg1, active compounds read low 1 | S. cerevisiae deletion strains, locus YOR184W, strain ser1, active compounds read low 0.974 | [33] 1.03 | S. cerevisiae deletion strains, locus YOR316C, strain cot1, active compounds read low 0.992 | [17] 1 | [34] 1.06 | S. cerevisiae deletion strains, locus YPR119W, strain clb2, active compounds read low 0.994 | S. cerevisiae deletion strains, locus YPR141C, strain kar3, active compounds read low 1 | S. cerevisiae deletion strains, locus YPR163C, strain tif3, active compounds read low 1.01 | S. cerevisiae deletion strains, locus YPR167C, strain met16, active compounds read low 1 | S. cerevisiae deletion strains, strain wtn01, active compounds read low 0.996 | S. cerevisiae strains, strain wild type, active compounds read low 1
active: [12] 0.606

C[C@]12CC[C@@H]3c4ccc(O)cc4CC[C@H]3[C@@H]1CC[C@@H]2O
inactive: [1] 1 | [19] 1.01 | [20] 1.01 | [4] 1.01 | [21] 1.01 | [22] 1.02 | [6] 0.999 | [10] 1.01 | [14] 0.948 | [24] 1.01 | [25] 1.03 | [26] 1.03 | [27] 0.899
